Source: PubChem
TEAD-YAP block – TEAD-YAP interaction inhibition. HEK-TIYL cells, TEAD-Gal4/YAP UAS-luciferase luminescence. inhibition, % at 9.12 µM. actives 1.4% (n = 640,000). AID 1259422; in the data active = inhibition above about 32%;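 also: 0% = median of test compound wells and 100% = reference inhibitor wells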
GPR151 ag – human GPR151 activation; PathHunter beta-arrestin GPR151 cells, luminescence; activation, % at 11.2 µM; Q8TDV0; actives 1% (n = 650,000); in the data active = activation above about 4.9%;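 also: 0% = median of compound wells and 100% = cells with positive control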
FBW7 act – activators of human E3 ligase FBW7 | Q969H0 | AlphaScreen FBW7–phospho-cyclin E peptide binding, activator screen | normalized activity (activation), % at 26.1 µM | actives 0.13% (n = 650,000) | AID 1259310; in the data active = normalized activity above about 1.9%;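 also: purified mutant Fbw7 with reduced substrate affinity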
MITF primary – blocks human microphthalmia-associated transcription factor; O75030; AlphaScreen MITF homodimerization, bead proximity signal; inhibition, % at 2.6 µM; actives 0.91% (n = 650,000); AID 1259374; in the data active = inhibition above about 50%;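 also: 0% = vehicle wells with protein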
Target sequence (O75030 whole entry, looked up): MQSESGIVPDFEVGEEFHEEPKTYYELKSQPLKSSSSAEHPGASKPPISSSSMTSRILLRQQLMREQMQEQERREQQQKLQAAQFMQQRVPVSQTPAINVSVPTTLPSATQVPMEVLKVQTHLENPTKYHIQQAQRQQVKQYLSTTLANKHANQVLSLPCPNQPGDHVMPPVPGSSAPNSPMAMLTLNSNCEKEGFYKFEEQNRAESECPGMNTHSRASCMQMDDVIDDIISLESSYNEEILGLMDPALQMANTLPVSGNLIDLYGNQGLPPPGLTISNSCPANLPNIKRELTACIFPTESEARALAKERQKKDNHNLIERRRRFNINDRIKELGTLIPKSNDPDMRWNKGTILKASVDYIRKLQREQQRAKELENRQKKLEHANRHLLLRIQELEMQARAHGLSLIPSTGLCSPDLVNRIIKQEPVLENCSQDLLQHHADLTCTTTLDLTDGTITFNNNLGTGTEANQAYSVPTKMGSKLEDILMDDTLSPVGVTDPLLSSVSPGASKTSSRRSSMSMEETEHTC
The depositor's hits bear a star; · = no result shown. The list is not random: actives were taken first. Their share in the collection is about 3.4%.

SMILES | TEAD-YAP block | GPR151 ag | FBW7 act | MITF primary
O=c1oc2ccccc2cc1-c1cn2c(n1)sc1ccccc12 | 79.9* | 0.4 | 0.1 | -4.4
N#CC1=C(N)N(c2ccccc2)S(=O)(=O)c2cc([N+](=O)[O-])ccc21 | 56.1* | -1.3 | 0.0 | 14.0
Cc1ccc(CN2CCN(/N=C/c3ccc(O)c(O)c3)CC2)cc1 | 6.4 | 1.0 | -0.5 | 54.7*
Cc1nc2sccn2c(=O)c1S(=O)(=O)Nc1cccc(Cl)c1 | -3.0 | -0.8 | 0.0 | 5.4
O=C(NCc1cccnc1)c1ccc(C#Cc2ccccc2)o1 | 99.2* | 0.4 | 0.1 | -2.1
Cc1ccc(C(=O)Cn2c3ccccc3n3nc(C)nc23)cc1 | 46.7* | -0.5 | 0.0 | 0.3
O=C1CCCN1c1ccc(S(=O)(=O)Oc2ccc(Cl)cc2Cl)cc1 | 61.2* | 0.2 | 0.1 | -0.2
Cc1cc2nc(-c3cccc(F)c3)c(-c3cccc(F)c3)nc2cc1C | -1.1 | 1.7 | 0.1 | 11.9
Cc1ccc(C2=NN(S(C)(=O)=O)C(c3ccc(C)cc3)C2)cc1 (configuration not stated) | -75.9 | -2.1 | -0.1 | 2.1
Cc1cc(C)nc(SC2CCCCC2O)n1 (configuration not stated) | -1.3 | 0.6 | -0.2 | -3.9
COC(=O)c1ccc(N2CCCCCC2)c(NS(=O)(=O)c2ccc(OC)cc2)c1 | 56.7* | 0.7 | -0.5 | -4.0
Cc1ccc2c(c1)-c1c(cnn1CC(=O)Nc1ccc3c(C)cc(=O)oc3c1)CO2 | 49.5* | -0.7 | 1.2 | 13.3
Cc1ccc(C(=O)Nc2ccc(S(N)(=O)=O)cc2)cc1C | -27.2 | 2.1 | 0.1 | -16.7
O=C(c1cc(-c2ccccc2)on1)N1CCCCCC1 | -66.8 | -1.0 | 0.7 | 23.3
C=CCOc1ccc(C=C2C(=O)N(C)C(=S)N(C)C2=O)cc1OC | -0.4 | 0.3 | 0.0 | 66.6*
Clc1cc(Cl)c2c(c1)C1C=CCC1C(c1ccccc1)N2 (configuration not stated) | 9.7 | -0.1 | 0.1 | 12.4
O=C1OC(c2cccc(Br)c2)=N/C1=C\c1coc2ccc(Cl)cc2c1=O | 0.9 | -0.4 | -0.1 | 10.2
Cn1c2c(c(=O)n(C)c1=O)C(C(F)(F)F)(C(F)(F)F)N=C(c1ccccc1)N2 | 2.4 | 2.9 | -0.1 | 1.3
CC1=NN(C(=S)c2ccccc2)C(C)(O)C12CC2 (configuration not stated) | 33.0* | -3.2 | -0.1 | 1.6
Cc1cc(C)c(C#N)c(SCc2nc3cc([N+](=O)[O-])c([N+](=O)[O-])cc3[nH]2)n1 | 86.0* | 0.2 | 0.1 | 4.8
COc1ccc(-c2cncc3ccc(C(=O)N[C@H](C)c4ccccc4)nc23)cc1 | 60.9* | 1.5 | 0.5 | 14.7
COc1ccc(-c2[nH]nc3nc(-c4ccc(N5CCN(C)CC5)nc4)ccc23)cc1OC | -44.0 | 0.9 | 0.7 | 19.9
Cc1ccc(O)c(N=Nc2ncn[nH]2)c1 | 80.5* | 2.8 | -2.1 | 47.2
COc1ccc(CNC(=O)CCc2c(C)nc3c(c(C)nn3C)c2C)cc1 | 0.8 | 1.5 | -0.1 | 1.1
CC1CN(CC(=O)NCc2ccsc2)Cc2ccccc2O1 (configuration not stated) | 4.0 | 1.7 | 0.1 | 10.1
SMILES | TEAD-YAP block | GPR151 ag | FBW7 act | MITF primary
CC(C)COc1ccc(CC2CCC(=O)NC2=O)cc1 (configuration not stated) | -16.4 | -1.5 | 0.0 | 13.6
CCOC(=O)CC(N)c1ccc(Cl)c(Cl)c1 (configuration not stated) | 1.5 | 1.1 | 0.2 | 7.7
Oc1ccc2nc(-c3ccccc3)oc2c1 | 70.5* | -6.0 | 0.8 | 5.1
CCOc1ccccc1-c1cc(C(=O)N/N=C(/C)c2ccc(OC)c(OC)c2)[nH]n1 | 39.5* | 0.5 | 0.3 | 9.0
c1cc(-n2cnc3c(Nc4ccc5c(c4)OCO5)nc(Nc4ccc(N5CCOCC5)cc4)nc32)cs1 | 41.8* | -0.4 | -0.1 | 17.0
N#C/C(=C\c1cccc(Cl)c1Cl)c1nn(CCO)c(N)c1C#N | 49.1* | 1.4 | -0.3 | 8.8
CC(=O)Nc1ccc(Nc2ccnc(-c3c(C)nn(C)c3C)n2)cc1 | 53.8* | 3.5 | -0.1 | -1.2
O=C(Nc1ccc(Nc2cc(-n3ccnc3)ncn2)cc1)C(c1ccccc1)c1ccccc1 | 27.5 | 1.0 | 0.3 | 20.6
Cc1ccc(C(=O)Nc2ccc(F)cc2)c(Cl)c1 | 61.9* | -3.2 | 0.1 | 5.2
COc1ccc2c(c1)CC(c1nc3ccc(-c4ccncc4)cc3c(=O)[nH]1)CO2 (configuration not stated) | 1.8 | 0.1 | 1.0 | 20.8
COc1cc(/C=N/NC(=O)c2n[nH]c3c2CCCC3)ccc1O | 36.0* | -1.2 | 0.1 | 10.3
O=C(Nc1nnc(N2CCCC2)s1)Nc1ccccc1F | -73.7 | 0.1 | 0.2 | -2.6
Cc1nc2n(CC(=O)O)c3ccccc3n2n1 | -0.1 | 0.0 | -0.1 | -2.7
O=C(COc1ccccc1[N+](=O)[O-])Nc1ccccn1 | 35.6* | -8.8 | 0.0 | 2.6
CC1CCc2nc(/C(C#N)=C\c3ccco3)sc2C1 (configuration not stated) | 69.9* | -1.4 | -0.2 | -1.5
COc1cccc(C2=CC(c3cccc(F)c3)n3nnnc3N2)c1 (configuration not stated) | 49.5* | -1.3 | -0.1 | -3.0
COC(=O)c1sc2nc3c(c(-c4ccc(C)o4)c2c1N)CCCC3 | 4.7 | 2.9 | 0.0 | -6.7
Cc1cccc(OCc2nnc(SCC(=O)c3ccc4c(c3)NC(=O)CO4)o2)c1 | -0.9 | 1.9 | -0.1 | 2.2
O=C(COc1ccc(Cl)cc1)NCCSc1ccccn1 | -13.0 | 1.0 | 2.6* | 0.0
CCOC(=O)c1sc2nc(SCC(=O)NCc3ccccc3)n(CCc3ccccc3)c(=O)c2c1C | 1.3 | 0.3 | 0.0 | 10.7
Oc1cccc2ccc(/C=C/c3ccc(Cl)cc3)nc12 | 46.2* | -2.1 | 0.1 | 4.6
Cc1ccc(S(=O)(=O)N2CCCCC2CCNC(=O)C(=O)NC2CCCC2)cc1 (configuration not stated) | 3.7 | 3.7 | -0.1 | -0.2
O=C(Nc1ccc2c(c1)OCCO2)c1ccccc1Br | 37.4* | -2.8 | 0.3 | -4.2
CNC(=O)c1ccsc1NC(=O)CN1C(=O)CCC1=O | 3.0 | -0.2 | -0.2 | -1.9
CCC1S/C(=N\N=C\c2ccc(O)cc2)NC1=O (configuration not stated) | -19.1 | -2.0 | 0.0 | -10.6
